High-throughput results from PubChem.
Beta apoptosis = blocks beta cell apoptosis; 300,000 tested, 0.8% active; protection from apoptosis, % (test concentration not listed); AID 435005; INS-1E cytokine-induced death, ATP luminescence, 48 h; percent of positive-control rescue, neutral wells zero;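 active means Every replicate reaches about 75%, or at least half do and their mean reaches it too, limit read from the data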;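 further: 0% = cytokine-treated negative control wells and 100% = positive control rescue; higher means more ATP so stronger rescue from cytokine killing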
MPTP block = blocks calcium-induced mitochondrial swelling. isolated mouse mitochondria, Ca2+ swelling absorbance, 30 min. inhibition, % at 10 µM. 360,000 tested, 1.4% active;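 active means inhibition of 50% or more, scaled per plate between neutral and stimulator controls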;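 further: 0% = DMSO wells given calcium and 100% = 1 mM EGTA wells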
CSC inhib = cancer stem cell inhibition. cancer stem cell-like cells viability, luminescence. inhibition, % at 7.5 µM. 300,000 tested, 1.1% active; in the data active means inhibition above about 75%; tested in HMLE shEcad cells
NR3A LBD binder = modulators (binders) of human NR3A ligand-binding domain | NR3A LBD differential scanning fluorimetry, Tm shift; 0% = protein alone, 100% = glycine-bound protein | Tm shift relative to glycine control, % at 25 µM | 340,000 tested, 2.5% active;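 active means melting temperature shift of at least 10% of the positive control shift, at one fixed dose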
Gli-Sufu block = antagonists of Gli-Sufu signaling. 340,000 tested, 0.74% active. Sufu-KO-LIGHT fibroblasts, Gli luciferase reporter luminescence. inhibition, % at 5 µM. AID 588413;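 active means inhibition above about 55%, limit read from the data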;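 further: 0% = DMSO-treated cells and 100% = wells with medium but no cells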
Mdm2 MdmX PPI = disrupts the human Mdm2-MdmX interaction | AID 485346 | 330,000 tested, 3% active | SaOS-2 split-luciferase Mdm2/MdmX complementation, luminescence | inhibition, % at 8 µM;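 active means inhibition of at least 50% at 8 µM in the primary screen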
Target sequence (O15151 whole entry, looked up): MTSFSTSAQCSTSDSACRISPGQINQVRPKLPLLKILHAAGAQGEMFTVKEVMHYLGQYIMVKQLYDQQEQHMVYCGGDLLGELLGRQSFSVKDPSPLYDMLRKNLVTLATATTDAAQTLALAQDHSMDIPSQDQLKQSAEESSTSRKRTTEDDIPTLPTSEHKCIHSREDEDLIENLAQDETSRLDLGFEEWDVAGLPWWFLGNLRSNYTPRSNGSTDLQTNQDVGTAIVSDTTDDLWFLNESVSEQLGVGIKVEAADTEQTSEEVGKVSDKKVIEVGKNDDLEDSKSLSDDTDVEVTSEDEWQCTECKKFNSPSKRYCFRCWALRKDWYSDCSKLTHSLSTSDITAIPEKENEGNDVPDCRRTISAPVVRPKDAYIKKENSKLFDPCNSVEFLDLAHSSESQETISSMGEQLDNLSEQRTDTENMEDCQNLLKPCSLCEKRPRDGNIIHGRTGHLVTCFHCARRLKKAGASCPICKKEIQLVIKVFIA
Target sequence (Q00987 whole entry, looked up): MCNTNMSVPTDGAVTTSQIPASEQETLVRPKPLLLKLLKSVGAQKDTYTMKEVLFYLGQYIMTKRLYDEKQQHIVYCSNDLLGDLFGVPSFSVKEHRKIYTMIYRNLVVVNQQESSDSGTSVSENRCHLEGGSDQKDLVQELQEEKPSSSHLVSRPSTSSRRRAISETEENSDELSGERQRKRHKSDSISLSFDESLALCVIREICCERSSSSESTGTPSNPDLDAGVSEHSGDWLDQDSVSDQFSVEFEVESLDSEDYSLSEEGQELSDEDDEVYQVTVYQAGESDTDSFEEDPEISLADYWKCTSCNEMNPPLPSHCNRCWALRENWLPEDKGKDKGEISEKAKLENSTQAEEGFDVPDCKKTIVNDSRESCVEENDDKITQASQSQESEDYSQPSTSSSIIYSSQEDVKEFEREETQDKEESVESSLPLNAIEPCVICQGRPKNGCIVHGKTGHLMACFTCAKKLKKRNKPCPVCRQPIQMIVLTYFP
Mdm2 MdmX conf = human Mdm2/MdmX binding inhibition, confirmed; shares compounds with Mdm2 MdmX PPI; luminescent assay; inhibition, % at 8 µM; 10,000 tested, 55% active; AID 489028; in the data active means inhibition above about 40%
Full FLuc ctr = inhibits full-length luciferase, flagging false Mdm2/MdmX hits; shares compounds with Mdm2 MdmX PPI; SaOS-2 full-length luciferase counterscreen, luminescence; inhibition, % at 8 µM; 6,200 tested, 77% active;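 active means mean inhibition at 8 µM reaching about 37%, which flags the compound as non-specific, limit read from the data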;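 further: p53-null SaOS-2 cells with luciferase driven by a doxycycline-inducible promoter; compound on cells about two nights before reading with doxycycline added after day one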
* hit, by the source's call; · = no result shown. An excerpt weighted towards active compounds, which were near 6.6% of everything screened.

SMILES | Beta apoptosis | MPTP block | CSC inhib | NR3A LBD binder | Gli-Sufu block | Mdm2 MdmX PPI | Mdm2 MdmX conf | Full FLuc ctr
CCOc1ccc(CCNC(=O)COC(=O)COc2ccc(Br)cc2)cc1OCC | -1 | 1 | 5 | 2 | -6 | 11 | · | ·
COc1cc([C@@H]2c3cc4c(cc3[C@@H](O[C@@H]3O[C@@H]5CO[C@@H](C)O[C@H]5[C@H](O)[C@H]3O)[C@H]3COC(=O)[C@H]23)OCO4)cc(OC)c1O | 11 | -3 | 64 | -1 | 82* | 78* | 60* | 32
CCCC1=Nc2cc(C(=O)NCCN3CCOCC3)ccc2Sc2ccccc21 | 0 | -1 | 23 | -2 | 4 | 4 | · | ·
Cc1cc(C)c(C)c(OCC(=O)NCC2CCCO2)c1 (stereo not given) | 0 | 2 | 0 | -1 | 0 | -12 | · | ·
Cc1ccc(Cl)cc1Nc1nc(-c2sc(NC(=O)c3cccc(Cl)c3)nc2C)cs1 | 5 | · | 22 | · | · | -51 | · | ·
O=C(CN1CCCC(O)C1)N1c2ccccc2Sc2ccc(C(F)(F)F)cc21 (stereo not given) | -10 | 0 | -4 | -2 | 3 | -17 | · | ·
Cc1ccccc1OCCc1c(C)[nH]c(=S)[nH]c1=O | 6 | -1 | -2 | -1 | 9 | 55* | 62* | 56*
O=S1(=O)CCC(NC(=S)N2CCCCC2)C1 (stereo not given) | 1 | 0 | -10 | 2 | -8 | -4 | · | ·
O=c1cc(CN2CCN(c3ccc(F)cc3)CC2)c2cc3c(cc2o1)CCCC3 | 16 | 1 | -18 | -1 | 6 | 68* | 1 | ·
Cc1sc2ncnc(N3CCC(C(=O)Nc4ccc(Cl)cc4Cl)CC3)c2c1C | -3 | 4 | -3 | -5 | 9 | 23 | · | ·
Cc1ccc(C(=O)NC(=S)Nc2cc(C(F)(F)F)ccc2Cl)cc1 | 5 | 0 | 1 | -1 | 12 | 55* | -14 | ·
COc1cc(Nc2c3c(nc4ccccc24)CCCC3)cc(OC)c1OC | -6 | 2 | -4 | -3 | 22 | 68* | 64* | 76*
O=C(NC1CCC(O)CC1)C1CCN(S(=O)(=O)c2c(Cl)cccc2Cl)CC1 (stereo not given) | · | -2 | · | 0 | -1 | 11 | · | ·
CN1CCC(=C2c3ccccc3CCc3sccc32)CC1 | · | 6 | 4 | -2 | 35 | 60* | 26 | ·
COC(=O)c1c(NC(=O)CC2SC(N)=NC2=O)sc2c1CCC(C)C2 (stereo not given) | -9 | 1 | 10 | -7 | 1 | 21 | · | ·
Cc1ccc(C(=O)Nc2cccc(S(=O)(=O)N3CCCCC3)c2)cc1S(=O)(=O)N1CCOCC1 | · | 2 | · | -1 | 11 | · | · | ·
COc1cccc(N2CCN(C(=O)c3ccc(CS(=O)c4ccccc4C)o3)CC2)c1 (stereo not given) | 7 | 4 | 54 | 0 | 25 | 51* | 50* | 74*
Cn1c(=O)oc2cc(S(=O)(=O)N3CCCc4ccccc43)ccc21 | -6 | -1 | 73 | -2 | 39 | 55* | 59* | 65*
COc1ccc(CNC(=O)COC(=O)Cc2ccc(Br)cc2)cc1 | -2 | 1 | -17 | 1 | 7 | -7 | · | ·
O=C(NCC[C@@H]1C[C@@H]2C=C[C@H]1C2)c1cc(COc2ccc(F)cc2F)on1 | -2 | 0 | 10 | -7 | 1 | 7 | · | ·
Cc1ccc(O)c(NC(=O)c2cc(-c3cccs3)on2)c1 | 4 | -1 | 19 | 0 | 4 | -65 | · | ·
O=C1C(c2ccccc2)=[N+]([O-])c2ccccc21 | 47 | 0 | 82* | 1 | 2 | 93* | 19 | ·
CC(=O)[C@H]1CC[C@H]2[C@@H]3CC=C4C[C@@H](O)CC[C@]4(C)[C@H]3CC[C@]12C | · | 1 | -7 | 0 | 1 | 14 | · | ·
COc1cccc(-c2csc(Nc3ccc(Oc4ccccc4)cc3)n2)c1 | · | 1 | · | · | · | · | · | ·
CCOC(=O)C1CCN(c2ccccc2CN2CCN(c3ccccc3OCC)CC2)CC1 | -3 | 1 | 13 | 1 | 15 | 63* | 38 | 71*
CC1CCN(C(=O)CCCC(=O)N2CCC(C)CC2)CC1 | -3 | 1 | -2 | 2 | -5 | 2 | · | ·
O=C(c1ccc([N+](=O)[O-])o1)N1CCN(c2nc3c(Cl)cccc3s2)CC1 | · | -2 | -6 | -2 | 26 | 56* | 43* | 65*
CCC(=O)N1c2ccccc2C(N(C(C)=O)c2ccccc2)CC1C (stereo not given) | · | 0 | -17 | 1 | 22 | 54* | 24 | ·
